Records with an inconclusive call do not appear. Activity calls are given as the source filed them. Rule for the calls: active = hit-call score of the fitted dose curve at least 0.9, where 1 is the maximum; inconclusive = response in the unintended direction; inactive = score below 0.9.

The nature of assay [1]: Tanguay_ZF_120hpf_MORT_legacy: (Legacy) Oregon State University Tanguay Lab 120 Hour Post-fertilization zebrafish Assay for Mortality (AID 2283633). In short, it runs like this: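 Dechorionated Tropical 5D wild-type zebrafish embryos, one per well from 6 hpf, were statically exposed at 28C in the dark until 120 hpf (0.64% DMSO final). Mortality was scored as present/absent by brightfield microscopy, fitted positively versus DMSO.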

The nature of assay [2]: Tanguay_ZF_120hpf_YSE_legacy: (Legacy) Oregon State University Tanguay Lab 120 Hour Post-fertilization zebrafish Assay for Yolk Sac Edema (AID 2283634). In short, it runs like this: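 Tropical 5D wild-type embryos, dechorionated with pronase at 4 hpf, were exposed singly from 6 hpf to 120 hpf under static, sealed, dark conditions at 28C with 0.64% DMSO final. Yolk sac edema was scored present/absent by brightfield microscopy.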

The nature of assay [3]: Tanguay_ZF_120hpf_AXIS_legacy: (Legacy) Oregon State University Tanguay Lab 120 Hour Post-fertilization zebrafish Assay for Body Axis Malformation (AID 2283635). In outline:
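Tropical 5D wild-type zebrafish embryos, dechorionated with pronase at 4 hpf, were placed singly in wells at 6 hpf and exposed statically to test chemical (0.64% DMSO final) at 28C until 120 hpf, then scored by brightfield for body axis defects.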

A short description of assay [4]: Tanguay_ZF_120hpf_EYE_legacy: (Legacy) Oregon State University Tanguay Lab 120 Hour Post-fertilization zebrafish Assay for Eye Malformation (AID 2283636). In short, it runs like this: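 Read-out is binary presence or absence of eye malformation, scored by brightfield microscopy at 120 hpf. Single larvae were exposed from 6 hpf in embryo medium containing 0.64% DMSO, with DMSO as baseline.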

Assay [5] in a line: Tanguay_ZF_120hpf_SNOU_legacy: (Legacy) Oregon State University Tanguay Lab 120 Hour Post-fertilization zebrafish Assay for Snout Malformation (AID 2283637). In short, it runs like this: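 Snout malformation read as a yes/no call on brightfield images of 120 hpf larvae (Tropical 5D strain). Static exposure began at 6 hpf on dechorionated embryos in 0.64% DMSO, with gain of signal analysed versus DMSO controls.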

Assay [6] can be described thus: Tanguay_ZF_120hpf_JAW_legacy: (Legacy) Oregon State University Tanguay Lab 120 Hour Post-fertilization zebrafish Assay for Jaw Malformation (AID 2283638). In outline: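 Tropical 5D wild-type embryos, dechorionated with pronase at 4 hpf, were placed singly per well at 6 hpf and statically exposed at 28C until 120 hpf (0.64% DMSO final). Jaw malformation scored as present/absent by brightfield microscopy at 120 hpf, analyzed relative to DMSO.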

A short description of assay [7]: Tanguay_ZF_120hpf_PE_legacy: (Legacy) Oregon State University Tanguay Lab 120 Hour Post-fertilization zebrafish Assay for Pericardial Edema (AID 2283640). In short, it runs like this:
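Tropical 5D wild-type zebrafish embryos were exposed statically to 120 hpf at 28C, sealed and foil-covered, in 0.64% DMSO final. Pericardial edema was scored present/absent by brightfield microscopy; dead embryos were not scored.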

Assay [8] in a line: Tanguay_ZF_120hpf_SOMI_legacy: (Legacy) Oregon State University Tanguay Lab 120 Hour Post-fertilization zebrafish Assay for Somite Malformation (AID 2283647). In short, it runs like this: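 Tropical 5D wild-type zebrafish embryos, dechorionated with pronase at 4 hpf, were placed singly at 6 hpf and statically exposed until 120 hpf at 28C in 0.64% DMSO. Somite malformation was scored present/absent by brightfield microscopy versus DMSO.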

Assay [9] is described as follows: Tanguay_ZF_120hpf_PFIN_legacy: (Legacy) Oregon State University Tanguay Lab 120 Hour Post-fertilization zebrafish Assay for Pectoral Fin Malformation (AID 2283648).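 Note: each larva judged yes or no for fin defect by brightfield with dead larvae skipped.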 In outline: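 5D WT zebrafish; pronase dechorionation 4 hpf; 1 embryo/well at 6 hpf; static exposure to 120 hpf, 28C, sealed, foil-covered; final DMSO 0.64% v/v; 5 uM trimethyltin chloride positive control; fin defect scored yes/no.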

A short description of assay [10]: Tanguay_ZF_120hpf_PIG_legacy: (Legacy) Oregon State University Tanguay Lab 120 Hour Post-fertilization zebrafish Assay for Pigmentation Malformation (AID 2283650). In outline: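 Pronase dechorionation at 4 hpf; embryos plated at 6 hpf, one per well; static exposure, sealed and foil-covered, 28C, to 120 hpf; pigmentation read by brightfield, binary; DMSO 0.64% baseline, 5uM trimethyltin chloride positive control.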

A short description of assay [11]: Tanguay_ZF_120hpf_SWIM_legacy: (Legacy) Oregon State University Tanguay Lab 120 Hour Post-fertilization zebrafish Assay for Swim Bladder Malformation (AID 2283654).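 Note: swim bladder malformation in each larva scored yes or no under brightfield.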 In short, it runs like this:
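Embryos lacking chorions were exposed individually and statically to test chemical from 6 to 120 hpf at 28C, with 0.64% DMSO as vehicle. At 120 hpf, swim bladder malformation was recorded as present or absent by brightfield microscopy.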

Assay [12] is described as follows: Tanguay_ZF_120hpf_TRUN_legacy: (Legacy) Oregon State University Tanguay Lab 120 Hour Post-fertilization zebrafish Assay for Truncated Body (AID 2283655). In outline:
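Tropical 5D wild-type embryos, dechorionated with pronase at 4 hpf, were placed singly in wells at 6 hpf and statically exposed at 28C until 120 hpf, final DMSO 0.64%. Truncated body was scored present/absent by brightfield microscopy.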

Assay [13] relates to Thyroperoxidase (TPO), gene 54314. In words: CCTE_Simmons_AUR_rTPO: CCTE's Amplex UltraRed Assay for Thyroperoxidase (TPO) Inhibition, Simmons Lab (AID 2283662).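 Note: potency for loss of signal meaning inhibition of peroxidase activity.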 In outline: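 Rat thyroid microsomes (5 ug protein) were incubated with test compound (8 concentrations, 5 nM–87.5 uM final, 0.5% DMSO), 25 uM Amplex UltraRed and 300 uM H2O2 in 200 mM phosphate buffer for 30 min at 37C in the dark; fluorescence read at 544/590 nm.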

A short description of assay [14]: Tanguay_ZF_120hpf_OTIC_legacy: (Legacy) Oregon State University Tanguay Lab 120 Hour Post-fertilization zebrafish Assay for Otic Vesicle Malformation (AID 2283639). In short, it runs like this: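 Tropical 5D wild-type zebrafish embryos were exposed statically in sealed, foil-covered plates at 28C until 120 hpf, with 0.64% (vol/vol) DMSO final. Otic vesicle malformation was scored present/absent by brightfield microscopy, with DMSO as baseline.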

Assay [15] in a line: Tanguay_ZF_120hpf_BRAI_legacy: (Legacy) Oregon State University Tanguay Lab 120 Hour Post-fertilization zebrafish Assay for Brain Malformation (AID 2283641). In short, it runs like this:
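Tropical 5D wild-type zebrafish embryos were exposed statically in sealed, foil-covered plates at 28C until 120 hpf, with 0.64% (vol/vol) final DMSO. Brain malformation was scored present/absent by brightfield microscopy, relative to DMSO baseline.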

Assay [16] concerns the target Cellular tumor antigen p53 (Homo sapiens) (UniProt P04637). As to the kind of experiment: TOX21_p53_BLA_p4_ratio: Tox21 HCT-116 p53 Agonism Beta-lactamase Assay, Ratio, Phase 4 (AID 2283601). In outline: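 Signal is the blue/green (460nm/530nm) ratio of cleaved versus uncleaved CCF4-AM substrate, read after 2 h substrate loading. Cells were HCT116 carrying the p53-responsive beta-lactamase reporter, dosed 16 h at 37C, 5% CO2; CellTiter-Glo measured in parallel.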

Chain of Cellular tumor antigen p53 (Homo sapiens) (P04637 whole entry, looked up): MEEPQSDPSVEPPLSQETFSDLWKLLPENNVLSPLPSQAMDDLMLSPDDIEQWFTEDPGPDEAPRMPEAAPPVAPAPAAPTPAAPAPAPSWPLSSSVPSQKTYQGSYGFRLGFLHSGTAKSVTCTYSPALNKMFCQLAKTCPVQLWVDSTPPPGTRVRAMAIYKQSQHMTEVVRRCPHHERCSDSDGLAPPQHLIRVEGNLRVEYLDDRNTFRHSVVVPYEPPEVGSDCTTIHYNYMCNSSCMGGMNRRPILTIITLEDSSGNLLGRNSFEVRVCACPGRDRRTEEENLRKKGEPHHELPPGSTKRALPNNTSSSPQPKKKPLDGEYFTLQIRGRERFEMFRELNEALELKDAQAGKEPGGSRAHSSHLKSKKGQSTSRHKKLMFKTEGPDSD

For `CC(C)(C)c1ccc(O)cc1`, the call in assay [1], in assay [2], in [3], in [4], in [5] and in [6] was inactive. Besides, the molecule was called inactive in assay [7], in assay [8], in assay [9], in [11] and in [12]. Also, the results for the AC50 in [10] and in assay [13] were 25.2 µM (active) and 2.73 µM (active), respectively.

In the case of `COCCOCCO`, the molecule was called inactive in assay [1], in assay [2], in assay [3], in assay [4], in assay [5] and in assay [6]. The molecule was classed as inactive in assay [14], in assay [7], in [15], in assay [8], in [10] and in assay [11]. Also, the call in [12] was inactive.

On to `CCOP(=S)(OCC)SCSCC`, for which the molecule was called inactive in [1], in assay [2], in assay [3], in assay [4], in assay [5] and in assay [6]. Further, the result in assay [14], in [7], in [15], in assay [8], in assay [9] and in [10] was inactive. In addition, the molecule was called inactive in assay [11] and in [12]. Besides, the AC50 (commonly the midpoint of the concentration-response curve, whichever way the signal moves) in assay [13] is 20.5 µM (active).

On to `CCN(CC)c1ccccc1`, for which the result in assay [16], in [1], in assay [2], in assay [5], in assay [14] and in [7] was inactive. The result in assay [15], in assay [8], in assay [11] and in assay [12] was inactive.

For `CCNc1nc(Cl)nc(NC(C)(C)C)n1`, the molecule was called inactive in assay [1], in [2], in assay [5], in assay [14], in [15] and in [8]. Besides, the molecule was called inactive in assay [9], in assay [10], in assay [11] and in assay [12].

Take `ClC(Cl)(Cl)c1ccccc1`: the outcome in assay [16], in assay [1], in assay [2], in assay [3], in [4] and in [6] was inactive. Also, the molecule was called inactive in assay [14], in assay [8] and in assay [10].

On to `CSC(C)(C)C=NO`, for which the call in assay [1], in [2], in [3], in assay [4], in assay [5] and in assay [6] was inactive. Further, the result in assay [14], in assay [7], in assay [15], in assay [8], in [9] and in assay [10] was inactive. Moreover, the outcome in assay [11] and in assay [12] was inactive.

`CCCCCCCc1ccc(O)cc1`: the molecule was classed as inactive in assay [1], in assay [2], in [3], in [4], in [5] and in [6]. For the same molecule, the molecule was called inactive in assay [7], in [15], in [8], in [9], in assay [10] and in assay [11]. The result in [12] was inactive. The AC50 in assay [13] was 10.2 µM (active).

Take `Cc1ccc(O)cc1C`: the call in assay [1], in assay [2], in assay [3], in [4], in [5] and in assay [6] was inactive. For the same molecule, the result in assay [7], in [8], in assay [9], in [10], in [11] and in assay [12] was inactive.

`Cc1cccc(N)c1`: the outcome in assay [16], in [1], in [2], in assay [3], in assay [4] and in [5] was inactive. The outcome in [6], in assay [7], in assay [15], in [8], in [10] and in assay [11] was inactive. Further, the call in [12] was inactive. In [13], the AC50 is 0.268 µM (active).

As for `O=C(O)C(Cl)Cl`, the molecule was classed as inactive in assay [1], in assay [2], in assay [3], in assay [4], in assay [5] and in assay [6]. The molecule was classed as inactive in [14], in assay [7], in assay [15], in assay [8], in [9] and in [10]. Also, the molecule was called inactive in [11] and in assay [12].

Regarding `CN(C)C(=O)Cl`, the molecule was called inactive in assay [1], in assay [2], in assay [4], in assay [5], in [6] and in assay [14]. Also, the molecule was called inactive in [7], in assay [15], in [10] and in assay [12].

The values are drawn from PubChem BioAssay (EPA / NIEHS).
